Where “and” joins values, the source holds several entries; their conditions need not be identical. Equal values may be shown once. A structure can be active in one record and inactive in another. Calls of active or inactive are those of the source. How the source made its calls: active means hit-call score of the fitted dose curve at least 0.9, where 1 is the maximum; inactive means score below 0.9.
What was measured:
[1] = BSK_LPS_PGE2: BioMAP Diversity Plus: LPS Assay for Prostaglandin E2 (PGE2) Biomarker Activity (AID 2283082); conditions: primary human HUVEC with PBMC; actives raise or lower the signal;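 on AC50: secreted prostaglandin E2 measured by ELISA in LPS-stimulated co-culture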
In short: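 Compounds were added to the LPS co-culture of endothelium and PBMC, and PGE2 was measured by ELISA after 24 h. Responses in either direction were fitted with DMSO as baseline.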

[2] = read-out: Macrophage colony-stimulating factor (MCSF), CSF1 (gene 1435); assay: BSK_LPS_MCSF: BioMAP Diversity Plus: LPS Assay for Macrophage colony-stimulating factor (MCSF) Biomarker Activity (AID 2283083); conditions: primary human HUVEC with PBMC; actives raise or lower the signal
In short: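 HUVEC + PBMC co-culture (human primary), 24 h post-dose; M-CSF by ELISA; gain/loss of signal fitted bidirectionally vs DMSO baseline.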

[3] = read-out: Tissue Factor, F3 (gene 2152); assay: BSK_LPS_TissueFactor: BioMAP Diversity Plus: LPS Assay for Tissue Factor Biomarker Activity (AID 2283084); conditions: primary human HUVEC with PBMC; actives raise or lower the signal
In short: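 HUVEC/PBMC co-culture, LPS-activated; CD142 ELISA read 24 h post-dose; bidirectional curve fit vs DMSO negative control.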

[4] = read-out: Tumor necrosis factor (Homo sapiens) (UniProt P01375); assay: BSK_LPS_TNFa: BioMAP Diversity Plus: LPS Assay for Tumour Necrosis Factor alpha (TNFa) Biomarker Activity (AID 2283085); conditions: primary human HUVEC with PBMC; actives raise or lower the signal;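 on AC50: TNFa protein level quantified by ELISA in the co-culture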
In short: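 Cells (umbilical vein endothelium plus peripheral blood mononuclear cells) were dosed with chemical, incubated 24 h, then TNFa was quantified by ELISA; values derive from bidirectional fitting with DMSO as baseline.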

[5] = read-out: Vascular cell adhesion molecule 1 (VCAM1), VCAM1 (gene 7412); assay: BSK_LPS_VCAM1: BioMAP Diversity Plus: LPS Assay for Vascular cell adhesion molecule 1 (VCAM1) Biomarker Activity (AID 2283086); conditions: primary human HUVEC with PBMC; actives raise or lower the signal
In short: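 Cells are dosed in an LPS-stimulated endothelial/mononuclear co-culture and, after 24 h, VCAM-1 is quantified by ELISA. Activity in either direction is fitted relative to the DMSO negative control.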

[6] = read-out: CD38, CD38 (gene 952); assay: BSK_SAg_CD38: BioMAP Diversity Plus: SAg Assay for CD38 Biomarker Activity (AID 2283087); conditions: primary human HUVEC with PBMC; actives raise or lower the signal
In short: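 CD38 quantified by ELISA (fluorescence) in a superantigen-activated endothelial cell–PBMC co-culture at 24 h post-dose. Activity fitted in both directions relative to DMSO; parallel SRB and Alamar Blue cytotoxicity read-outs.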

[7] = read-out: CD40, CD40 (gene 958); assay: BSK_SAg_CD40: BioMAP Diversity Plus: SAg Assay for CD40 Biomarker Activity (AID 2283088); conditions: primary human HUVEC with PBMC; actives raise or lower the signal
In short: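 HUVEC/PBMC co-culture, 24 h post-dose; CD40 by ELISA, fluorescence intensity; bidirectional fit vs DMSO negative control.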

[8] = read-out: CD69, CD69 (gene 969); assay: BSK_SAg_CD69: BioMAP Diversity Plus: SAg Assay for CD69 Biomarker Activity (AID 2283089); conditions: primary human HUVEC with PBMC; actives raise or lower the signal;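 on AC50: cell surface CD69 protein quantified by ELISA with fluorescence detection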
In short: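 Endothelial/PBMC co-culture; chemical added; 24 h incubation; CD69 ELISA with fluorescence detection; bidirectional fit vs DMSO.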

[9] = read-out: Monocyte Chemoattractant Protein-1 (MCP1), CCL2 (gene 6347); assay: BSK_SAg_MCP1: BioMAP Diversity Plus: SAg Assay for Monocyte Chemoattractant Protein-1 (MCP1) Biomarker Activity (AID 2283090); conditions: primary human HUVEC with PBMC; actives raise or lower the signal
In short: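 Values derive from bidirectional fitting of ELISA-measured MCP1 against DMSO controls. Readings were taken 24 h after dosing human vascular endothelial cells co-cultured with peripheral blood mononuclear cells under superantigen stimulation.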

[10] = read-out: E-selectin (Homo sapiens) (UniProt P16581); assay: BSK_SAg_Eselectin: BioMAP Diversity Plus: SAg Assay for Eselectin Biomarker Activity (AID 2283091); conditions: primary human HUVEC with PBMC; actives raise or lower the signal
In short: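 E-selectin ELISA readout at 24 h post-dosing in human umbilical vein endothelial cell/PBMC co-culture; gain or loss of signal fitted relative to DMSO baseline.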

[11] = read-out: Monokine induced gamma interferon (MIG), CXCL9 (gene 4283); assay: BSK_SAg_MIG: BioMAP Diversity Plus: SAg Assay for Monokine induced gamma interferon (MIG) Biomarker Activity (AID 2283092); conditions: primary human HUVEC with PBMC; actives raise or lower the signal
In short: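 Measures CXCL9 protein by ELISA in a human vascular primary-cell co-culture (umbilical vein endothelium with PBMC) 24 h after chemical addition. Activity is scored up or down from the DMSO control.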

[12] = BSK_SAg_PBMCCytotoxicity: PBMC Cytotoxicity Assessment in the BioMAP Diversity Plus: SAg Assay (AID 2283093); conditions: primary human HUVEC with PBMC;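 further: fitted both ways against DMSO so a hit may be loss or gain of signal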;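 on AC50: PBMC superantigen activated with SEB plus TSST-1 one hour after compound addition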
In short: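 PBMC viability by Alamar Blue reduction, fluorescence read at 546/580 nm after 6 h dye exposure. Cells were dosed 1 h before SEB plus TSST-1 activation (20 ng/mL final each), then held 90 h; endothelial/PBMC human co-culture.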

[13] = read-out: Interleukin-8 (IL8), CXCL8 (gene 3576); assay: BSK_SAg_IL8: BioMAP Diversity Plus: SAg Assay for Interleukin-8 (IL8) Biomarker Activity (AID 2283094); conditions: primary human HUVEC with PBMC; actives raise or lower the signal
In short: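 Chemicals were dosed onto a human endothelial–PBMC co-culture, and IL-8 was quantified by ELISA after 24 h. Both increases and decreases were fitted relative to DMSO.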

[14] = BSK_SAg_SRB: Viability Assessment in the BioMAP Diversity Plus: SAg Assay (AID 2283096); conditions: primary human HUVEC with PBMC;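 further: cells read one day after compound addition; hits may be either gain or loss of signal compared with DMSO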
In short: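 Compounds were added to a human vascular co-culture of umbilical vein endothelium and PBMC. After 24 h, parallel cultures were fixed with 10% TCA, stained with 0.1% sulforhodamine B and read at 560 nm. Gain or loss of signal was fitted relative to DMSO.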

[15] = BSK_SAg_Proliferation: Cell Proliferation Assessment in the BioMAP Diversity Plus: SAg Assay (AID 2283095); conditions: primary human HUVEC with PBMC;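 further: relative cell number as total protein by SRB absorbance in sub-confluent culture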
In short: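 Absorbance of sulforhodamine B at 560 nm reports total protein in a human vascular endothelial/PBMC co-culture after 96 h chemical exposure. Gain or loss of signal is fitted in both directions against DMSO.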

Measured: AC50

Chain of Tumor necrosis factor (Homo sapiens) (P01375 whole entry, looked up): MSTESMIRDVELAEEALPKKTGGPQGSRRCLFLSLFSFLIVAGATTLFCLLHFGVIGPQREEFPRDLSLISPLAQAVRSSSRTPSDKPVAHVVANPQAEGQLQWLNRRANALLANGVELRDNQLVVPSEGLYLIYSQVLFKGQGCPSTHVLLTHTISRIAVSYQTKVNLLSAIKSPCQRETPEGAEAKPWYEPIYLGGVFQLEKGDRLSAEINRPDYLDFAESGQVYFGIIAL
Chain of E-selectin (Homo sapiens) (P16581 whole entry, looked up): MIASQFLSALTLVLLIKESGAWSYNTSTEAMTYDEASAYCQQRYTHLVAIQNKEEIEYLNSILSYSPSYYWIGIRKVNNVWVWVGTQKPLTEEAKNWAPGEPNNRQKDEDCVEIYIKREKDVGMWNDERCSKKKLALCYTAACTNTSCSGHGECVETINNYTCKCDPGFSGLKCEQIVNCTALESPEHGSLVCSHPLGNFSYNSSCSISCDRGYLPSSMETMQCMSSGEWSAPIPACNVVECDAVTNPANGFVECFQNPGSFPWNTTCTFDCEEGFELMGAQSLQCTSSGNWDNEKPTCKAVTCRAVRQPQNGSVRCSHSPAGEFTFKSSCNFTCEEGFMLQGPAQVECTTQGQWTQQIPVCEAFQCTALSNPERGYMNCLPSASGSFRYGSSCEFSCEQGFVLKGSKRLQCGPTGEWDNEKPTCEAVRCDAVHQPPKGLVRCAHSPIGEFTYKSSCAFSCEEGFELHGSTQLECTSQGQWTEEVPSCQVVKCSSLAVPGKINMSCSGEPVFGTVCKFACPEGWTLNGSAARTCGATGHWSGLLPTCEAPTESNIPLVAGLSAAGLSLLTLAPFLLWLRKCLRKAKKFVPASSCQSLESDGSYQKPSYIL

FC(F)(F)C(F)(F)C(F)(F)CC1CO1 (centres undefined)
not listed: [15]
inactive: all other assays above

O=S(=O)(Cl)C(F)(F)C(F)(F)C(F)(F)C(F)(F)C(F)(F)C(F)(F)C(F)(F)C(F)(F)F
active: [1] 46.8 µM and 42.8 µM | [8] 15 µM | [10] 37.5 µM | [14] 43.2 µM and 55.5 µM
inactive: [2] | [3] | [4] | [5] | [6] | [7] | [8] | [9] | [10] | [11] | [12] | [13]

OCC(O)CC(F)(F)C(F)(F)C(F)(F)C(F)(F)F (centres undefined)
inactive: all assays above

COC(F)(C(F)F)C(F)(F)F (centres undefined)
not listed: [1]
inactive: all other assays above

C[Si](Cl)(Cl)CCC(F)(F)C(F)(F)C(F)(F)C(F)(F)C(F)(F)C(F)(F)F
not listed: [15]
inactive: all other assays above

O=C(O)C(F)(F)C(F)(F)C(F)(F)C(=O)O
not listed: [15]
inactive: all other assays above

C=C(C)C(=O)OCC(F)(F)C(F)(F)C(F)(F)C(F)F
inactive: [1] | [2] | [3] | [4] | [5] | [6] | [7] | [8] | [9] | [10] | [11] | [12] | [13] | [14]
active: [2] 0.646 µM

CCN(CC)c1ccc(C=O)cc1
not listed: [1]
inactive: all other assays above

C=CC(=O)OCCC(F)(F)C(F)(F)C(F)(F)C(F)(F)F
inactive: [1] | [2] | [3] | [4] | [11] | [14]
active: [3] 30 µM | [5] 32.7 µM and 15.7 µM | [6] 47.8 µM and 30 µM | [7] 30 µM | [8] 28 µM and 30.9 µM | [9] 19.4 µM and 14.4 µM | [10] 40.1 µM and 40 µM | [12] 30 µM | [13] 33 µM and 30.1 µM | [15] 30 µM

OCC(F)(F)C(F)(F)C(F)(F)C(F)(F)C(F)(F)C(F)(F)CO
active: [4] 1.9 µM
inactive: [2] | [3] | [4] | [5] | [6] | [7] | [8] | [9] | [10] | [11] | [12] | [13] | [15] | [14]

O=C=NCc1cccc(CN=C=O)c1
not listed: [15]
inactive: all other assays above

NS(=O)(=O)C(F)(F)C(F)(F)C(F)(F)C(F)(F)C(F)(F)C(F)(F)F
active: [1] 10.7 µM and 13.8 µM | [5] 5.95 µM and 46.8 µM | [6] 43.9 µM | [7] 26.3 µM and 30 µM | [8] 28.6 µM and 32.5 µM | [10] 41.7 µM and 21.7 µM | [12] 11.8 µM | [13] 30 µM | [14] 55.3 µM
inactive: [2] | [3] | [4] | [6] | [9] | [11] | [12] | [13] | [15] | [14]

Cc1ccc(S(=O)(=O)C(I)I)cc1
inactive: [1] | [4]
active: [2] 2.3 µM | [3] 3.07 µM | [5] 3.03 µM | [6] 2.99 µM | [7] 2.98 µM | [8] 3.25 µM | [9] 3.7 µM | [10] 5.14 µM | [11] 6.86 µM | [12] 1.43 µM | [13] 4.27 µM | [14] 5.34 µM

From PubChem BioAssay (EPA / NIEHS)
